NPSR antagonist = qHTS Assay for Antagonists of the Neuropeptide S Receptor: cAMP Signal Transduction; 220,000 compounds, 1% hits; Potency, µM (series often up to 38.3 µM), for inactives: at the top dose activity change, negative = inhibition, actives largely listed as inhibitors; Q6W5P4; CHO-NPSR cells, cAMP TR-FRET, antagonist mode; also: % is scaled to controls: 0 for no effect and ±100 for the full control effect; nearly all actives have a fitted effect of over 50% in size
Target sequence (Q6W5P4 whole entry, looked up): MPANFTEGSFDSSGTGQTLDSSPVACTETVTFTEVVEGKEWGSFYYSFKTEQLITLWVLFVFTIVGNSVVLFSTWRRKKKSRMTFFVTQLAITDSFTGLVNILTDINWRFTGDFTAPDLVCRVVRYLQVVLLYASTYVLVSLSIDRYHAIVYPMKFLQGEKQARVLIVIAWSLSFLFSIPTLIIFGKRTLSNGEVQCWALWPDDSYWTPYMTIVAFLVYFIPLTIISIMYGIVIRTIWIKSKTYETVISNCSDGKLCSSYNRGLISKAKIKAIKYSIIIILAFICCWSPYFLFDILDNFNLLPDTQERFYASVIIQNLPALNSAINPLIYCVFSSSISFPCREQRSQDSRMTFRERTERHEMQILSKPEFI
IMPase Li inh = qHTS Assay for Identifying the Cell-Membrane Permeable IMPase Inhibitors: Potentiation with Lithium; CHO-M1 cells, IP1 TR-FRET (IP-One), carbachol + lithium; Potency, µM (highest dose often 59.4 µM), for inactives: at the highest dose activity, negative = IMPase inhibition, most hits filed as inhibitors; 210,000 compounds, 0.35% hits;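 also: IP1 builds up when IMPase is blocked and the TR-FRET signal falls; plate controls were basal vehicle for no effect and high inhibitor control for full effect; nearly all actives have a fitted effect of over 50% in size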
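CHO cells stably expressing M1 receptor (2000/well, cultured 16–30 h) treated 30 min at 37C with compound plus low lithium. Cytosolic IP1 by TR-FRET (665/620 ratio and 620 channel) after 10 min lysis; AC50 by Hill fit.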
Epigenetic derep = Quantitative High-Throughput Screen for Regulators of Epigenetic Control | murine LDR cells, GFP reporter derepression, 30 h | Potency, µM (series often up to 53.9 µM), for the others: at the highest dose GFP activation, actives largely listed as activators | 280,000 compounds, 0.2% hits | AID 1865, 2009; also: % of control where 0% means no effect; nearly all actives have a fitted effect of over 60% in size
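Murine LDR cells carrying a silenced, genomically integrated CMV-driven GFP reporter were exposed to compound for 30 hours at 37 C. After PBS washes, GFP-positive cells (20–120 um objects) were counted by laser-scanning microplate cytometry.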
Sfp inh = qHTS Assay for Inhibitors of Bacillus subtilis Sfp phosphopantetheinyl transferase (PPTase). 4'-phosphopantetheinyl transferase ffp (Bacillus subtilis), Q9F4F7. Biochemical Sfp PPTase activity, qHTS. Potency, µM, for the others: largest response in the series, negative = inhibition, most hits filed as inhibitors. 310,000 compounds, 3.5% hits. AID 1490, 2009;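 also: the enzyme is Sfp with the accession as filed and its product quenches rhodamine fluorescence; 0% = enzyme reaction without inhibitor and -100% = no enzyme wells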
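Compounds were incubated with enzyme (final 15 nM) for 15 min at room temperature before substrate addition started the reaction. Fluorescence at 525 nm excitation, 598 nm emission was recorded immediately and after 30 minutes.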
KAT2A inh = qHTS Assay for Inhibitors of GCN5L2; Histone acetyltransferase KAT2A (Homo sapiens), Q92830; GCN5L2 HAT assay, ThioGlo1 CoA-SH fluorescence; Potency, µM (highest dose often 58.9 µM), inactives show at the highest dose activity change, negative = inhibition, actives largely listed as inhibitors; 390,000 compounds, 0.21% hits; AID 504327, 2011; also: % is scaled to controls: 0 for no effect and ±100 for the full control effect
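GCN5L2 (20nM final) in 50mM HEPES, 0.1mM EDTA pH 7.5, 0.01% Tween-20 was preincubated 15 min at room temperature with compound, then given ThioGlo1 (50uM), H3(1-25) peptide (75uM) and acetyl-CoA (70uM); CoA-thiol fluorescence (Ex340/Em540) was read at 0 and 20 min.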
JMJD2E inh = qHTS Assay for Inhibitors of Human Jumonji Domain Containing 2E (JMJD2E); Lysine-specific demethylase 4E (Homo sapiens), B2RXH2; JMJD2E catalytic domain, FDH-coupled NADH fluorescence (FDH is formaldehyde dehydrogenase); Potency, µM (series often up to 57.1 µM), inactives show at the top dose activity change, negative = inhibition, actives largely listed as inhibitors; 230,000 compounds, 1.6% hits; AID 2147, 2009; active = well fitted inhibition curve with a large enough effect, not every such curve was filed as active; inconclusive = small, poorly fitted or top-dose-only effect, or another doubt; inactive = no such curve, though single readings can be large or run the other way;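 also: 0% = wells with enzyme and -100% = buffer wells without enzyme; nearly all actives have a fitted effect of over 50% in size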
Target sequence (B2RXH2 1-337 limits assumed): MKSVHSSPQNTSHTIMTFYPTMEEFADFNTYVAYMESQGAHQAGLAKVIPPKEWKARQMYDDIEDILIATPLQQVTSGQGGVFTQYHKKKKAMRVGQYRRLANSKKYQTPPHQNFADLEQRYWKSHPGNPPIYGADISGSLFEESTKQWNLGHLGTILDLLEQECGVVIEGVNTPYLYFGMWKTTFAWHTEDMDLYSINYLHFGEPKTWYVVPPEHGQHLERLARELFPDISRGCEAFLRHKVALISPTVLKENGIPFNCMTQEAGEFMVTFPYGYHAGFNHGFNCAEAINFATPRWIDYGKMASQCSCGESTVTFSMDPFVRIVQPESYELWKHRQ
An asterisk follows results filed as active; ? = inconclusive; . = not tested or not shown; ! = a repeat was not active; [ ] = dose if it differs, or a comment. An excerpt weighted towards active compounds, which were near 3.6% of everything screened. Unless noted, calls follow the shape of the dose curve; as a rule, active = well fitted curve in the direction sought with a large enough effect; inconclusive = small, poorly fitted or top-dose-only effect, or another doubt; inactive = no such curve, though single readings can be large; an effect the other way counts as inactive or inconclusive. Potency is read from the fitted curve at half-maximal effect.

SMILES	NPSR antagonist	IMPase Li inh	Epigenetic derep	Sfp inh	KAT2A inh	JMJD2E inh
CCOC(=O)C1=C(C)NC2=C(C(=O)c3ccccc32)C1c1ccc([N+](=O)[O-])o1 (centres undefined)	?	.	1%	35µM*	-18%	8%
Cc1c(C(=O)O)cccc1-n1c(C)cc(/C=N/Nc2ccc([N+](=O)[O-])cn2)c1C	10µM*	.	0%	32µM*	-15%	-3%
Cc1ccccc1NC(=S)/C(=C(\[O-])c1ccc(C)c([N+](=O)[O-])c1)[n+]1ccccc1	-1%	6%	-1%	-19%	1%	-5%
COc1ccc2[nH]c3c(C)c4ccncc4c(C)c3c2c1	?	.	?	16µM*	-4%	8.9µM*
CCCC[C@@H]1CCCO[C@@](C(=O)NCCOC)(C(F)(F)F)C1	.	.	.	5%	.	.
O=C(c1ccco1)N1N=C(c2cccs2)CC1c1ccc(F)cc1 (centres undefined)	-30%[46.1 µM]	30%[38.3 µM]	3%	56µM*	-10%	?
COc1cc(NCCCC(C)N)c2ncccc2c1 (centres undefined)	-21%[7.67 µM]	28%[38.3 µM]	13%	56µM*	-1%	?
COc1ccc(/C=C2\SC(=S)NC2=O)cc1OS(=O)(=O)c1ccc(NC(C)=O)cc1	-42%	7%	0%	-11%	-16%	-3%
Cc1ccc(-c2cc(C(=O)N(Cc3ccccc3)Cc3ccco3)no2)cc1F	.	.	-1%	.	-4%	.
COc1ccc(C)c2sc(NNC(=O)COc3ccccc3)nc12	5%	2%	0%	56µM*	-17%	-10%
Cc1cc(=O)oc2cc(NC(=O)[C@H](CCCCN)NC(=O)[C@H](CC3CCCCC3)NC(=O)OCC3c4ccccc4-c4ccccc43)ccc12	.	.	.	?	39%	.
COc1ccc(/C=N/NC(=O)Cc2n[nH]c(=O)[nH]c2=O)cc1	13%	.	-4%	9%	-5%	-6%
CCOc1cc(N2CCOCC2)c(OCC)cc1NC(C)C(=O)N1CCN(CC)CC1 (centres undefined)	-16%	31%	0%	35µM*	4%	27%
N#Cc1c(Sc2ncc(C(F)(F)F)cc2Cl)nsc1C/C=N\OCc1c(F)cccc1Cl	10µM*	21%[38.3 µM]	1%	5%	-8%	-6%
Cc1ccccc1-c1cncnc1N(C)Cc1ccco1	.	2%	5%	50µM*	?	?
COC(=O)N[C@@H](/C=C/c1ccccc1)/C(C(=O)OC)=C(\C)NCc1ccccc1	.	12%	-1%	-9%	.	2%
Cc1ccc(CSC2=Nc3ccccc3C3=NC(CC(=O)NCc4ccco4)C(=O)N23)cc1 (centres undefined)	-22%[46.1 µM]	19%[38.3 µM]	-1%	35µM*	-26%	?
CCCN1CCC(=O)N(C(CSc2ccc(OC)cc2)c2ccccc2)CC1 (centres undefined)	.	.	.	-13%	.	.
O=C(/C=C/c1ccccc1Cl)c1cccnc1	-6%[46.1 µM]	37%[38.3 µM]	?	32µM*	-8%	-3%
O=C(NNc1nc(-c2ccc(F)cc2)cs1)c1ccccc1	-7%	-2%	5%	50µM*	-9%	?
O=C1CN(C(=O)c2ccc(S(=O)(=O)N3CCCC3)cc2)C(c2ccc(F)cc2)c2cc(F)ccc2N1 (centres undefined)	.	.	0%	.	-6%	.
COCC1=C2c3ccccc3[C@H](C[N+](=O)[O-])C(C(=O)OC)(C(=O)OC)C[C@@H]2n2c(=O)n(-c3ccccc3)c(=O)n2C1	.	1%	2%	1%	.	6%
COc1ccc(-c2cnnc(N/N=C/c3ccc(O)c(O)c3)n2)cc1	-17%	11%	-1%	-25%	0%	25µM*
CCOC(=O)Cc1csc(/C(=N/O)C(N)=O)n1	-7%[46.1 µM]	14%[38.3 µM]	0%	40µM*	-4%	-27%
CNc1ncnc2c1ncn2[C@H]1C[C@H](O)[C@@H](CO)O1	.	3%	1%	18%	9%	.
SMILES	NPSR antagonist	IMPase Li inh	Epigenetic derep	Sfp inh	KAT2A inh	JMJD2E inh
COc1cc(/C=C2/C(=O)ON=C2C)cc(Cl)c1O	.	.	.	-11%	-4%	.
O=C(O)c1cccc(-n2cccc2/C=C/[N+](=O)[O-])c1	-53%	.	4%	32µM*	-26%	?
COc1ccc(CNc2ccnc(-c3ccc(N(C)C)cc3)n2)c(OC)c1	.	5%	.	?	-12%	.
CN1C=CC(=C2C=CN(C)C=C2)C=C1	.	.	.	-11%	-12%	.
O=C1C2CCCN2C(c2ccccc2)N1c1nccs1 (centres undefined)	6%[46.1 µM]	6%[38.3 µM]	-1%	50µM*	-20%	0%
COc1ccc(-c2nc(C#N)c(NCCCN3CCOCC3)o2)cc1	-10%[46.1 µM]	8%[38.3 µM]	-2%	1%	1%	5µM*
COc1ccc(NC(=S)NC(NC(=O)/C=C/c2ccccc2)C(Cl)(Cl)Cl)cc1 (centres undefined)	6%[46.1 µM]	16%[38.3 µM]	3%	34%	1µM*	5%
CCOc1ccccc1NC(=O)c1c(NC(=O)Cc2ccccc2)sc2c1CCCC2	.	.	-2%	.	-1%	.
COc1cc(N2CCCC2)ccc1C=O	5%	-1%	5%	4%	-14%	-12%
O=C1Nc2ccccc2/C1=C/C(=O)c1cccs1	-25%[46.1 µM]	47%[38.3 µM]	-1%	45µM*	-22%	-7%
CC(=O)N1CCN(c2ccc(NCc3ccc(C)cc3)cc2)CC1	-7%[46.1 µM]	3%[38.3 µM]	-1%	40µM*	2%	?
Cc1ccc(-n2sc3ccccc3c2=O)cc1S(=O)(=O)N1CCCCC1	-27%[46.1 µM]	9%[38.3 µM]	4%	1.6µM*	2.2µM*	11µM*
COc1ccc(C(=O)/C=C2/C(=O)Nc3ccccc32)c(OC)c1	.	.	.	56µM*	-15%	.
O=C(O)/C=C/c1cn(-c2ccccc2)nc1-c1ccc(-c2ccc([N+](=O)[O-])cc2)o1	59%	.	0%	25µM*	?	-3%
CCN(CC)C(=O)CSc1nnc(-c2ccc(F)cc2)n1N	1%[46.1 µM]	1%[38.3 µM]	-2%	11%	-6%	4%
CCCC[C@H]1CCCO[C@@](C(=O)NCc2ccccn2)(C(F)(F)F)C1	.	.	.	4%	.	.
COc1ccc(C2/C=C\CN(S(=O)(=O)c3ccc(C)cc3)C(Cc3ccccc3)C(=O)N2Cc2ccc(F)cc2)cc1 (centres undefined)	.	.	.	-5%	.	.
CC(C)N1CCc2c(sc(N)c2C#N)C1	4%[7.67 µM]	6%[38.3 µM]	-3%	-11%	-8%	?
CC1CCCC(C)N1/N=C/c1ccc(O)c(O)c1 (centres undefined)	.	.	.	45µM*	2%	.
O=C(OCc1ccco1)c1ccc(S(=O)(=O)N2CCCCC2)cc1	-23%[46.1 µM]	15%[38.3 µM]	-1%	22µM*	?	-3%
COc1cc(OC)cc(-c2nnc(SCc3ccc(C(=O)O)cc3)o2)c1	.	.	.	50µM*	?	.
